# pPAFAH FP inh: pPAFAH (human) enzyme inhibition; Q13093; recombinant pPAFAH, FP-rhodamine probe fluorescence polarization; inhibition, % at 3.39 µM; actives 1.5% (n = 330,000);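 active means inhibition above the mean inhibition across the screen plus 3 SD, cut at about 25% in these data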;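 further: inhibitors block binding of the rhodamine activity-based probe so polarization drops; 0% = enzyme with DMSO and 100% = wells lacking pPAFAH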
# PAFAH1B3 inh: PAFAH1B3 (human) inhibition. Q15102. recombinant PAFAH1B3, FP-rhodamine probe, fluorescence polarization. inhibition, % at 3.39 µM. actives 0.28% (n = 340,000);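 active means inhibition above the screen-wide average of all tested compounds plus 3 SD, cut at about 25% in these data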;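 further: 0% = enzyme with DMSO only and 100% = wells lacking PAFAH1B3 protein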
# Target sequence (Q15102 whole entry, looked up): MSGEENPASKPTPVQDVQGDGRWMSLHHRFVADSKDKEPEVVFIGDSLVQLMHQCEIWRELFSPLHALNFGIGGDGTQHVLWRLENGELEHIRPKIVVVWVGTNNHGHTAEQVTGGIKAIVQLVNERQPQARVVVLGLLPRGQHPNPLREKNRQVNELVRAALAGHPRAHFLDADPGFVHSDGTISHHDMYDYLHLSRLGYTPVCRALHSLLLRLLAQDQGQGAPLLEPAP
# PAFAH1B2 inh: PAFAH1B2 (human) inhibition; P68402; recombinant PAFAH1B2, FP-rhodamine activity probe, fluorescence polarization; inhibition, % at 3.39 µM; actives 1.2% (n = 340,000); AID 492953;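 active means inhibition above the mean of all tested compounds plus 3 SD, cut at about 24% in these data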;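 further: 0% = enzyme with DMSO and 100% = wells lacking PAFAH1B2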
# PAFAH2 inh: PAFAH2 (human) inhibition | inhibition, % at 3.39 µM | recombinant PAFAH2, FP-rhodamine activity probe, fluorescence polarization | Q99487 | actives 0.99% (n = 340,000);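 active means inhibition above the mean over all tested compounds plus 3 SD, cut at about 30% in these data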;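 further: inhibitors block probe labeling of enzyme so polarization drops; 0% = enzyme with DMSO and 100% = wells lacking PAFAH2 protein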
# Fam108B inh: Fam108B inhibition, counter-screen for RBBP9 inhibitors; recombinant Fam108B, FP-Rh probe fluorescence polarization; inhibition, % at 9.51 µM; actives 0.33% (n = 300,000); AID 1947;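 active means inhibition above the screen mean inhibition plus 3 SD, computed separately per campaign, cut at about 18% in these data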;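 further: inhibitors lower polarization as less probe binds the enzyme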
# PME-1 inh: blocks human protein phosphatase methylesterase 1; AID 2130; recombinant PME-1, FP-Rh probe fluorescence polarization; actives 0.53% (n = 320,000); inhibition, % at 5.9 µM; Q9Y570;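 active means inhibition above the campaign mean of all compounds plus 3 SD, cut at about 26% in these data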;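 further: competitive labeling of PME-1 active site by serine hydrolase directed probe; 0% = PME-1 with DMSO and 100% = wells lacking PME-1 enzyme; inhibitors block probe labeling so polarization falls and inhibition rises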
# Target sequence (Q9Y570 whole entry, looked up): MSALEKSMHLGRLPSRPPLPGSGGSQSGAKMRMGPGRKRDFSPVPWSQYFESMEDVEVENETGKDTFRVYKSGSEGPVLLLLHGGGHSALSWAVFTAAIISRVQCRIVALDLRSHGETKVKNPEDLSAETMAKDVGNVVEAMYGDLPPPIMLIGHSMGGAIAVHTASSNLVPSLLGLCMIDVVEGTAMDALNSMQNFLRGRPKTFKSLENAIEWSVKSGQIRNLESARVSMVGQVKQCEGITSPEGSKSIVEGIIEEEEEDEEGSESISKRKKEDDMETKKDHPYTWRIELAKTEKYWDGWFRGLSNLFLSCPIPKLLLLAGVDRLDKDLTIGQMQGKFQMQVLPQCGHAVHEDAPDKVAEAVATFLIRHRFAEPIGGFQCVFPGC
# Numbers without * were called inactive; nt = not tested or not shown. Shown are actives, neighbours in structure and some others; about 2.8% of the full set was active somewhere.
SMILES,pPAFAH FP inh,PAFAH1B3 inh,PAFAH1B2 inh,PAFAH2 inh,Fam108B inh,PME-1 inh
CCCCn1c(CCC(=O)O)ccc1-c1cccs1,28*,-2,10,4,3,1
CCN1CCN(S(=O)(=O)c2ccc(Cl)c(C(=O)NC3CCCCC3)c2)CC1,1,5,28*,-1,0,-2
COc1cc(CNC(=O)CCCCCCC(C)C)ccc1O,26*,6,3,3,-1,1
Cc1ccc(S(=O)(=O)N2CCCC2CNC(=O)C(=O)Nc2ccc(F)cc2F)cc1 (stereo not drawn),5,10,4,2,-3,1
NC(=O)c1sc2nc(-c3ccccc3)c3c(c2c1N)CCCC3,9,-3,10,0,5,33*
O=C(CN1C(=O)NC2(CCCCC2)C1=O)Oc1ccc2ccc(=O)oc2c1,-3,3,5,5,nt,0
Cc1cc(Cl)ccc1OC(C)C(=O)OCC(=O)c1ccc[nH]1 (stereo not drawn),11,4,7,2,nt,nt
Cc1ccc(CNC(=O)COC(=O)CCOc2ccc(C)cc2)cc1,27*,-1,7,-6,-1,4
O=C(COC(=O)Cc1ccccc1F)Nc1ccc(SC(F)F)cc1,26*,3,0,3,1,-12
Cc1cc(OCC(=O)OCC(=O)Nc2cc(S(=O)(=O)N3CCOCC3)ccc2Cl)ccc1Cl,16,9,9,6,nt,nt
CCOc1cc(C(=O)N[C@@H](C)C(=O)N2CCC3(CC2)NCCc2[nH]cnc23)cc(OCC)c1OCC,-4,5,4,-7,-3,1
COc1ccc2ccccc2c1C(=O)/C=C\c1ccoc1,27*,0,1,6,-1,-2
O=C(c1cccs1)N1CCC(c2nc3c(nnn3Cc3ccccc3Cl)c(=O)[nH]2)CC1,9,7,3,7,-1,28*
Cc1nn(-c2ncc(C(F)(F)F)cc2Cl)c(=O)n1-c1c(F)cccc1F,30*,8,-2,7,4,-2
Cn1cccc1C(=O)OCC(=O)c1cc2ccccc2o1,23,2,1,18,-2,-2
CCC(C)c1ccc(OCCn2cc(/C=N/NC(=O)CSc3nnc(C)s3)c3ccccc32)cc1 (stereo not drawn),26*,14,4,-12,0,4
Cc1ccccc1CS(=O)(=O)Cc1ccc(C(=O)NCc2ccco2)o1,25*,1,2,-3,-1,5
COc1ccc(N2CCN(C(=O)COC(=O)CNC(=O)c3ccccc3)CC2)cc1,3,9,7,-1,-2,2
COc1cc(C=O)ccc1OCCSc1ccc(C)cc1,11,5,35*,0,-1,-6
CN(C)c1ccc2cc(S(=O)(=O)O)cc(O)c2c1,nt,52*,38*,38*,nt,nt
COc1ccc(C2=CC3=CC(=O)C(C)(O)C(=O)C3=CO2)cc1 (stereo not drawn),38*,nt,nt,nt,12,11
CN(C(=O)COC(=O)C12CC3CC(CC(Cl)(C3)C1)C2)C1(C#N)CCCCC1,-4,5,24*,6,nt,-2
CC(C)(C)c1ccc(CNC(=O)C2CCCN2C(=O)Nc2ccccc2)cc1 (stereo not drawn),-2,-1,25*,3,0,-7
O=C(CSc1ccc(-c2ccco2)nn1)c1ccccc1,34*,4,-2,0,4,0
CC[C@]12c3[nH]c4ccc(Cl)cc4c3CCN1C(=O)[C@@H](CC(=O)NCCCn1ccnc1)C[C@@H]2C(=O)N1CCN(C(=O)C2CC2)CC1,6,4,-4,-7,nt,nt
SMILES,pPAFAH FP inh,PAFAH1B3 inh,PAFAH1B2 inh,PAFAH2 inh,Fam108B inh,PME-1 inh
CSC(=O)NC12CC3CC(CC(C)(C3)C1)C2,-3,-4,28*,2,-6,0
CCOc1ccccc1N1CC(C(=O)N2CCOCC2)CC1=O (stereo not drawn),4,2,-1,-1,4,-7
CCCCNc1c(-c2ccc(OC)c(SC3CCCCC3)c2)nc2cnccn12,33*,7,8,-3,10,7
Cc1cc(C)c(S(=O)(=O)Nc2ccccc2-c2ccccc2)c(C)c1,3,4,18,-4,-5,6
CCc1ccccc1NC(=O)C1CCN(c2cnccn2)CC1,8,3,1,-10,2,0
COC(=O)CCC/C=C1/SCC(NC(=O)c2ccccc2)C1=O (stereo not drawn),26*,-5,1,-8,-9,-7
COc1cc(C2(c3ccc(O)c(OC)c3)C(=O)Nc3c(Br)cc(Br)cc32)ccc1O,1,7,25*,6,6,-3
CCOC(=O)Cc1ccc(NCc2ccc(Cl)cc2)cc1,3,10,24*,0,-2,0
COc1[nH]c(/N=C/c2ccccc2)c(C#N)c1C#N,6,82*,81*,83*,17,20
Cc1ccc(S(=O)(=O)N2[C@@H](c3ccc(C(C)(C)C)cc3)C(C(=O)O)=CC[C@H]2c2ccc(C(C)C)cc2)cc1,11,2,83*,2,nt,nt
CCn1c(=O)c(C(=O)NCc2ccccc2)c(O)c2ccccc21,5,8,2,-3,-2,-1
O=C1C=CC(=O)N1c1cccc(-c2ccccc2)c1,27*,-3,-6,-7,-11,-12
Nc1cccc2nc3ccccc3cc12,-2,-1,0,5,-3,-32
COC(=O)c1ccccc1S(=O)(=O)N1CCC(C(=O)NC2CCCCC2)CC1,-3,-1,6,9,nt,-1
CN1CCCN(S(=O)(=O)c2cccc(C#N)c2)CC1,-1,12,4,2,1,3
Cn1cccc1CC(=O)NNC(=S)Nc1ccc(F)cc1,18,-3,13,2,-2,-8
CCn1c(COc2ccccc2C)nnc1SCC(=O)NCc1ccccc1,3,3,2,0,2,2
CN(C(=O)c1cc(COc2c(F)cccc2F)on1)C1CCOC1 (stereo not drawn),-3,0,3,4,-2,6
C=CCn1c(-c2cccn(Cc3ccc(Cl)cc3)c2=O)n[nH]c1=S,4,4,33*,0,0,-1
CCN(C(=O)COC(=O)c1cc([N+](=O)[O-])ccc1N1CCOCC1)C1CCCCC1,-3,5,14,-1,2,2

# Source: PubChem BioAssay (The Scripps Research Institute Molecular Screening Center)
